The whole screen tested about 310,000 compounds, of which about 14,000 (4.5%) showed an effect of 50% or more. Effects have a minus sign here. For the sample, strong results were picked, then their nearest neighbours and some compounds at random.
Biological target: human ether-à-go-go-related gene (hERG) potassium channel (human, UniProt Q12809)
Assay: primary screen, population patch clamp on CHO cells stably expressing hERG; higher = less effect of the substance
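Also: peak tail current of the secondary pulse compared with the same well before compound.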

Chain of human ether-à-go-go-related gene (hERG) potassium channel (Q12809 whole entry, looked up): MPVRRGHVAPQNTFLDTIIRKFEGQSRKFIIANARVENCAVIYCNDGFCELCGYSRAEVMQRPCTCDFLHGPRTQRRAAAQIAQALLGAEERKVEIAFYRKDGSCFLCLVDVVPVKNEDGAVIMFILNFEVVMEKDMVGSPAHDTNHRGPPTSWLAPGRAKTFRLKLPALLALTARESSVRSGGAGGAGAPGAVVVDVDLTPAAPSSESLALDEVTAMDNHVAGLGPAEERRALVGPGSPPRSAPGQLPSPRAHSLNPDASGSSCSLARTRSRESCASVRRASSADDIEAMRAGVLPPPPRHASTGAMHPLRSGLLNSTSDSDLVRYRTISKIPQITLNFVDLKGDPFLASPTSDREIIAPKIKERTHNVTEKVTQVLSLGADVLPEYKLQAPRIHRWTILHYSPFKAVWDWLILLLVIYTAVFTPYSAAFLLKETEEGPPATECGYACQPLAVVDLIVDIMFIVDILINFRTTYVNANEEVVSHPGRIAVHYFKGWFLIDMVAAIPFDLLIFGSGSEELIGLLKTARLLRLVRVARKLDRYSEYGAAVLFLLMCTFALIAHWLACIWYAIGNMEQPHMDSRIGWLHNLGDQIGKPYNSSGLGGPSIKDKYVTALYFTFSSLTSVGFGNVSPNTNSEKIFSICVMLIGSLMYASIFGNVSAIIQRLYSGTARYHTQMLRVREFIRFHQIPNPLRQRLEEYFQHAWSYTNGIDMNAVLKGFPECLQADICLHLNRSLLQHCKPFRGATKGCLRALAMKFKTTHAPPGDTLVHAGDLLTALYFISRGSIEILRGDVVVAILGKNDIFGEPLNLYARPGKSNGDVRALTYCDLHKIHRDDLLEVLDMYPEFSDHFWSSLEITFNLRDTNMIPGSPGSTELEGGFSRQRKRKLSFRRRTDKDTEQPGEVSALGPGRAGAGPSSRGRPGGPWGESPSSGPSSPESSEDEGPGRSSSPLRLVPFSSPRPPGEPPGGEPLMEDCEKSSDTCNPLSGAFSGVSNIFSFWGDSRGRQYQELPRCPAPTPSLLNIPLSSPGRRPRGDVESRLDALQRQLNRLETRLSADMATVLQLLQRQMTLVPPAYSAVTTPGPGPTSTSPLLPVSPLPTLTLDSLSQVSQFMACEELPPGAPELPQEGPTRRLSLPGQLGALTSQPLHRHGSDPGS

Going from `CCCCC1=NN(C(=O)c2ccncc2)C(O)(C(F)(F)F)C1` (stereo not shown) to `CCCNC(=O)NCCc1ccncc1`, the “hERG current change (%, negative = inhibition) at 10uM” value falls from 23.1% to 7.09%.

Going from `COc1ccccc1C(=O)COC(=O)CCNS(=O)(=O)c1ccc(C)c(C)c1` to `Cc1ccc(NS(=O)(=O)c2ccc(C(=O)NNC(=O)c3ccccc3O)cc2)cc1`, the “hERG current change (%, negative = inhibition) at 10uM” value rises from -21.9% to 0.906%.

Going from `CCC(C(=O)N1CCN(c2ccccn2)CC1)n1nc(C)n2c(cc3occc32)c1=O` (stereo not shown) to `CC(=O)c1ccc(N2CCN(C(=O)CCS(=O)(=O)c3ccc4c(c3)CCN4C(C)=O)CC2)cc1`, the “hERG current change (%, negative = inhibition) at 10uM” value rises from -5.95% to 3.77%.

Compared with `Cc1ccc(C(=O)N2N=C(c3ccccc3O)CC2c2ccccc2)cc1` (stereo not shown), `CC(=O)Nc1ccc(C2=NN(c3ccccc3)C(c3cccs3)C2)cc1` (stereo not shown) is lower in “hERG current change (%, negative = inhibition) at 10uM” value: 14.6% for the first, 7.7% for the second.

First: COc1ccc(NC(=O)CSc2nc(=O)n(CCN(C)C)c3c2CCCC3)cc1OC
Second: COc1cccc(NC(=O)CSc2nc(=O)n(CCN(C)C)c3c2CCCC3)c1
The “hERG current change (%, negative = inhibition) at 10uM” value of the first is higher: -11.5% for the first, -49.9% for the second.

Going from `CN(C)CCn1c2c(c(SCC(=O)Nc3ccccc3)nc1=O)CCCC2` to `CN(C)CCn1c2c(c(SCC(=O)Nc3cccc(C(F)(F)F)c3)nc1=O)CCCC2`, the “hERG current change (%, negative = inhibition) at 10uM” value falls from -26.7% to -68.8%.

Compared with `Cc1ccc(NC(=O)CSc2nc(=O)n(CCN(C)C)c3c2CCCC3)cc1Cl`, `CN(C)CCn1c2c(c(SCC(=O)Nc3ccc4c(c3)OCCO4)nc1=O)CCCC2` is higher in “hERG current change (%, negative = inhibition) at 10uM” value: -59.8% for the first, -14.8% for the second.

First: Cc1ccc(-n2nc3c(c2NC(=O)c2ccco2)CS(=O)C3)cc1 (stereo not shown)
Second: Cc1ccc(C(=O)Nc2nnc(SCC(=O)N3CCCc4ccccc43)s2)cc1
The “hERG current change (%, negative = inhibition) at 10uM” value of the first is lower: -8.69% for the first, 7.27% for the second.

First: CC(C)Cn1c(=S)[nH]c2ccccc2c1=O
Second: CCn1c(SCc2ccccc2)nc2ccccc2c1=O
The “hERG current change (%, negative = inhibition) at 10uM” value of the first is higher: 22% for the first, 2.76% for the second.

Going from `COc1ccc2c(c1OC)C(=O)N(c1ccc(O)cc1)C2=O` to `COc1ccc(N2C(=O)CC(Nc3cccc(C(C)=O)c3)C2=O)cc1OC` (stereo not shown), the “hERG current change (%, negative = inhibition) at 10uM” value falls from 13.4% to 7.07%.

Compared with `Cc1cc(=O)oc(C)c1C(=O)NCc1ccccc1`, `Cc1cc(=O)oc(C)c1C(=O)NCCc1ccccc1` is lower in “hERG current change (%, negative = inhibition) at 10uM” value: 11.2% for the first, 7.49% for the second.

First: CCN(CCCNC(=O)c1c(C)cc(=O)oc1C)c1ccccc1
Second: CCCCN(CCCNC(=O)c1c(C)cc(=O)oc1C)c1ccccc1
The “hERG current change (%, negative = inhibition) at 10uM” value of the first is higher: -52.7% for the first, -64.4% for the second.

Compared with `CCN(CCCNC(=O)c1[nH]c(C)c(C(C)=O)c1C)c1cccc(C)c1`, `CCN(CCCNC(=O)c1c(C)cc(=O)oc1C)c1cccc(C)c1` is lower in “hERG current change (%, negative = inhibition) at 10uM” value: -18.2% for the first, -65.3% for the second.

Compared with `Cc1cc(=O)oc(C)c1C(=O)NCCNC(=O)c1c(C)cc(=O)oc1C`, `CCCNC(=O)c1c(C)cc(=O)oc1C` is lower in “hERG current change (%, negative = inhibition) at 10uM” value: 3.85% for the first, -6.11% for the second.

Going from `Cc1cc(=O)oc(C)c1C(=O)NCCN(C)Cc1ccccc1` to `O=C(CCCN1C(=O)c2ccccc2C1=O)NCc1ccco1`, the “hERG current change (%, negative = inhibition) at 10uM” value falls from 8.33% to 6.15%.

Compared with `COc1ccc(-c2csc3ncn(Cc4ccccc4)c(=O)c23)cc1`, `Cc1ccccc1OCc1nc2ccccc2c(=O)n1/N=C/c1cn[nH]c1-c1ccc(Br)cc1` is higher in “hERG current change (%, negative = inhibition) at 10uM” value: -0.922% for the first, 15.8% for the second.

Compared with `COc1ccc(N2CCN(CC(=O)N3N=CCC3c3ccccc3)CC2)cc1` (stereo not shown), `Cc1ccc(OCC(=O)NC(C)c2ccccc2)cc1` (stereo not shown) is higher in “hERG current change (%, negative = inhibition) at 10uM” value: -2.49% for the first, -1.19% for the second.

Compared with `O=C(COC(=O)CCc1c[nH]c2ccccc12)NCc1ccc2c(c1)OCO2`, `COc1ccc(CNC(=O)COC(=O)/C=C/c2cccc(Br)c2)cc1OC` is higher in “hERG current change (%, negative = inhibition) at 10uM” value: 13.2% for the first, 30.1% for the second.

Going from `C/C(=N\NC(=S)NC1CCCCC1)c1c(F)cccc1F` to `O=C(COC(=O)c1ccccc1F)NC(=O)NC1CCCC1`, the “hERG current change (%, negative = inhibition) at 10uM” value rises from -35% to 1.24%.

Going from `C/C(N)=C(/C#N)C(=O)COC(=O)[C@@H](NC(=O)c1ccccc1Cl)C(C)C` to `Cc1c(NC(=O)C(C)OC(=O)c2ccc(Cl)nc2)c(=O)n(-c2ccccc2)n1C` (stereo not shown), the “hERG current change (%, negative = inhibition) at 10uM” value falls from 4.16% to -2.18%.

First: COc1ccc(S(=O)(=O)N2CCOC2CNC(=O)C(=O)NCc2ccncc2)cc1 (stereo not shown)
Second: COc1ccccc1-c1nnc(NC(=O)c2ccc(S(=O)(=O)N3CCCC3)cc2)o1
The “hERG current change (%, negative = inhibition) at 10uM” value of the first is higher: 3.26% for the first, -17.3% for the second.

Compared with `COc1ccccc1-c1nnc(SCC(=O)NC2CCCCC2)o1`, `COc1ccc(OC)c(-c2nnc(SCC(=O)NC3CCCCC3)o2)c1` is lower in “hERG current change (%, negative = inhibition) at 10uM” value: -27.4% for the first, -59.8% for the second.

Compared with `COc1ccc(-c2nnc(SCC(=O)NC3CCCCC3)o2)cc1OC`, `COc1ccc(-c2ccc(SCC(=O)NC3CCCCC3)nn2)cc1OC` is higher in “hERG current change (%, negative = inhibition) at 10uM” value: -9.47% for the first, 16.4% for the second.

Going from `COc1ccccc1-c1ccc(SCC(=O)NC2CCCCC2)nn1` to `COc1ccccc1-c1ccc(SCC(=O)NC2CCCC2)nn1`, the “hERG current change (%, negative = inhibition) at 10uM” value rises from -72% to -24.5%.

Compared with `COC(=O)Cn1c(=NC(=O)c2ccc(Cl)s2)sc2cc(F)ccc21`, `CC(C(=O)NCC(=O)Nc1ccc(F)c(F)c1F)N1CCN(c2ccc(O)cc2)CC1` (stereo not shown) is lower in “hERG current change (%, negative = inhibition) at 10uM” value: 20% for the first, -6.1% for the second.

First: O=C(CCS(=O)(=O)c1ccc(Cl)cc1)Nc1ccc(N2CCOCC2)cc1
Second: O=S(=O)(Nc1ccc2c(c1)nc1n2CCN(Cc2ccccc2)C1)c1ccc(Cl)cc1
The “hERG current change (%, negative = inhibition) at 10uM” value of the first is lower: -6.95% for the first, -2.38% for the second.

Compared with `CCOC(=O)c1sc2nc(C)nc(Nc3ccc(OC)cc3)c2c1C`, `Cc1cc(C)n(-c2ccc(C(=O)OCC(=O)Nc3ccc([N+](=O)[O-])cc3)cc2)n1` is lower in “hERG current change (%, negative = inhibition) at 10uM” value: 24.1% for the first, -10.6% for the second.

Compared with `CN(Cc1cccnc1)C(=O)Cc1ccc(NS(=O)(=O)c2cccc(C(F)(F)F)c2)cc1`, `CC(NC(=O)Cc1ccc(NS(=O)(=O)c2cccc(C(F)(F)F)c2)cc1)c1ccccn1` (stereo not shown) is higher in “hERG current change (%, negative = inhibition) at 10uM” value: -57.6% for the first, -7.55% for the second.

First: O=S(=O)(Nc1cccnc1)c1cccc(C(F)(F)F)c1
Second: O=S(=O)(Nc1ccc2c(c1)nc1n2CCN(Cc2ccccc2)C1)c1ccccc1
The “hERG current change (%, negative = inhibition) at 10uM” value of the first is higher: -2.26% for the first, -40.1% for the second.

Compared with `Cc1ccc(C(=O)N2CCOCC2)cc1Cl`, `O=C(c1cn(-c2ccccc2)nc1-c1ccc(Cl)s1)N1CCOCC1` is lower in “hERG current change (%, negative = inhibition) at 10uM” value: 2.91% for the first, -20.9% for the second.

Going from `N#CC1(NC(=O)CN2c3cccc4cccc(c34)S2(=O)=O)CCCCC1` to `O=C1C2=C(CCCC2)C(=O)N1CNc1ccccc1`, the “hERG current change (%, negative = inhibition) at 10uM” value rises from 14.9% to 16.3%.

Going from `COc1ccccc1-c1nnc(C2CCN(S(=O)(=O)c3ccc([N+](=O)[O-])cc3)CC2)o1` to `COc1ccccc1-c1nnc(C2CCN(S(=O)(=O)c3cccc([N+](=O)[O-])c3)CC2)o1`, the “hERG current change (%, negative = inhibition) at 10uM” value rises from -74.6% to -57.6%.

Compared with `O=[N+]([O-])c1cccc(S(=O)(=O)N2CCC(c3nc(-c4ccncc4)no3)CC2)c1`, `COc1ccccc1CNC(=O)C1CCN(S(=O)(=O)c2cccc([N+](=O)[O-])c2)CC1` is lower in “hERG current change (%, negative = inhibition) at 10uM” value: 1.54% for the first, -3.34% for the second.

Going from `COc1ccccc1-c1nnc(C2CCN(S(=O)(=O)c3ccccc3[N+](=O)[O-])CC2)o1` to `CCOC(=O)N1CCC(N2C(=O)c3ccc(C(=O)Nc4ccc(OC)c(OC)c4)cc3C2=O)CC1`, the “hERG current change (%, negative = inhibition) at 10uM” value rises from -45.2% to 23.2%.

Compared with `COc1cc(OC)cc(C(=O)NCCCNC(=O)c2cccnc2)c1`, `CC(C)CCN1CCN(Cc2cccn2-c2cccnc2)CC1CCO` (stereo not shown) is lower in “hERG current change (%, negative = inhibition) at 10uM” value: 7.43% for the first, -32.5% for the second.

Compared with `N#C/C(=C\c1ccc(N2CCCCC2)o1)C(N)=O`, `CC(C)C(=O)Nc1ccc2c(c1)nc(CCN1CCCCC1)n2C` is lower in “hERG current change (%, negative = inhibition) at 10uM” value: 7.71% for the first, -0.778% for the second.

Going from `OCCC1CN(Cc2cccn2-c2ncccn2)CCN1Cc1ccccc1` (stereo not shown) to `OCCC1CN(Cc2cccn2-c2ncccn2)CCN1CCc1ccccc1` (stereo not shown), the “hERG current change (%, negative = inhibition) at 10uM” value falls from -64.2% to -68.2%.

First: OCCC1CN(Cc2cccn2-c2cccnc2)CCN1CCc1ccccc1 (stereo not shown)
Second: OCCC1CN(Cc2cccn2-c2ncccn2)CCN1Cc1ccc(F)cc1 (stereo not shown)
The “hERG current change (%, negative = inhibition) at 10uM” value of the first is higher: -65.2% for the first, -73.7% for the second.

Going from `Cc1ncc(CN2CCN(Cc3ccc(F)cc3)C(CCO)C2)s1` (stereo not shown) to `COc1ccc(CN2CCN(Cc3cccn3-c3ncccn3)CC2CCO)c(C)c1C` (stereo not shown), the “hERG current change (%, negative = inhibition) at 10uM” value falls from 9.56% to -81.6%.

Going from `Cc1ccc(-n2c(SCC(=O)O)nc3c(sc(=S)n3-c3ccc(C)c(C)c3)c2=O)cc1` to `O=C1CC(N(Cc2cccs2)C(=O)Nc2ccccc2)C(=O)N1c1ccc(Cl)cc1` (stereo not shown), the “hERG current change (%, negative = inhibition) at 10uM” value falls from 14% to -22.6%.

First: Cc1cc(NC(=O)COc2ccc(F)c(Cl)c2)no1
Second: N#Cc1ccc(-c2ccc(OCC(=O)NCC(=O)Nc3ccc(F)c(F)c3F)cc2)cc1
The “hERG current change (%, negative = inhibition) at 10uM” value of the first is higher: 17.7% for the first, -7.98% for the second.

Compared with `CCN(CC)c1ccc(NC(=O)Nc2cccc3ccccc23)cc1`, `O=S(=O)(Nc1ccc2c(c1)nc1n2CCN(Cc2ccccc2)C1)c1ccc(F)cc1` is lower in “hERG current change (%, negative = inhibition) at 10uM” value: 7.7% for the first, -50.4% for the second.

Compared with `COc1ccc(CN2CCN(CC3CC3)CC2CCO)c(C)c1C` (stereo not shown), `CCn1nc(C)c(CN2CCN(Cc3ccc(OC)c(C)c3C)C(CCO)C2)c1C` (stereo not shown) is lower in “hERG current change (%, negative = inhibition) at 10uM” value: -0.714% for the first, -45.8% for the second.

Compared with `CC(C(=O)NCC(=O)Nc1ccc(F)c(F)c1F)N1CCN(Cc2ccc(C#N)cc2)CC1` (stereo not shown), `Cn1c(CN2CCCCC2)nc2cc(NS(=O)(=O)c3ccc(F)cc3)ccc21` is higher in “hERG current change (%, negative = inhibition) at 10uM” value: -61% for the first, -54.2% for the second.

First: O=C(/N=C1\NC(=O)C(F)(C(F)(F)F)S1)NC1CCCCC1 (stereo not shown)
Second: CCCC(=O)Nc1ccc2c(c1)nc(CCN1CCCCC1)n2C
The “hERG current change (%, negative = inhibition) at 10uM” value of the first is higher: 13% for the first, -4.96% for the second.

In the case of `Cn1c(CCN2CCCCC2)nc2cc(NS(=O)(=O)c3ccc(F)cc3)ccc21`, the “hERG current change (%, negative = inhibition) at 10uM” value is reported as -67.6%.

Source: article PMC4336329 (PLoS ONE, 2015)
